Measurements: PubChem BioAssay
The source made the active and inactive calls.

Tests used:
[1] = small molecules captured by biotinylated probe aFSTL3 – biochemical, small-molecule microarray, fluorescence 635/667, stem cell growth factor project, primary screen (AID 1064); conditions: higher = more signal;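 note: measures binding of the biotinylated anti-FSTL3 antibody to printed compounds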
[2] = binders from COS7 lysate, DM2A8 probe, primary screen, torsin A project, cell lysate, small-molecule microarray, fluorescence 635/667 (AID 1065); conditions: higher = more signal, COS7 lysate expressing mutant human TOR1A
[3] = small molecules captured by biotinylated probe aFGF2 – biochemical, small-molecule microarray, fluorescence 635/667, stem cell growth factor project, primary screen (AID 1067); conditions: higher = more signal;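 note: measures binding of biotinylated aFGF2 protein to printed compounds on slides; z-score merges feature fluorescence and signal-to-noise across triplicate slides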
[4] = small molecules captured by biotinylated probe aFGF10 – biochemical, small-molecule microarray, fluorescence 635/667, stem cell growth factor project, primary screen (AID 1071); conditions: higher = more signal;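 note: score merges 667 nm spot intensity and signal to noise from triplicate slides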
[5] = target: Neurogenic locus notch homolog protein 2 (Homo sapiens) (UniProt Q04721); assay: small molecules binding Notch2 protein – biochemical, small-molecule microarray, 635 nm fluorescence, stem cell growth factors, primary screen (AID 1073); conditions: higher = more signal
[6] = target: Pro-neuregulin-1, membrane-bound isoform (Homo sapiens) (UniProt Q02297); assay: small molecules binding neuregulin-1 protein – biochemical, small-molecule microarray, fluorescence 635/667, psychiatric disease protein project, primary screen (AID 1075); conditions: NRG1 binding, 635 nm fluorescence, higher = more signal;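 note: score combines 667 nm spot fluorescence with signal to noise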
Pro-neuregulin-1, membrane-bound isoform (Homo sapiens), sequence (Q02297 whole entry, looked up, the tested form may be a part, canonical isoform): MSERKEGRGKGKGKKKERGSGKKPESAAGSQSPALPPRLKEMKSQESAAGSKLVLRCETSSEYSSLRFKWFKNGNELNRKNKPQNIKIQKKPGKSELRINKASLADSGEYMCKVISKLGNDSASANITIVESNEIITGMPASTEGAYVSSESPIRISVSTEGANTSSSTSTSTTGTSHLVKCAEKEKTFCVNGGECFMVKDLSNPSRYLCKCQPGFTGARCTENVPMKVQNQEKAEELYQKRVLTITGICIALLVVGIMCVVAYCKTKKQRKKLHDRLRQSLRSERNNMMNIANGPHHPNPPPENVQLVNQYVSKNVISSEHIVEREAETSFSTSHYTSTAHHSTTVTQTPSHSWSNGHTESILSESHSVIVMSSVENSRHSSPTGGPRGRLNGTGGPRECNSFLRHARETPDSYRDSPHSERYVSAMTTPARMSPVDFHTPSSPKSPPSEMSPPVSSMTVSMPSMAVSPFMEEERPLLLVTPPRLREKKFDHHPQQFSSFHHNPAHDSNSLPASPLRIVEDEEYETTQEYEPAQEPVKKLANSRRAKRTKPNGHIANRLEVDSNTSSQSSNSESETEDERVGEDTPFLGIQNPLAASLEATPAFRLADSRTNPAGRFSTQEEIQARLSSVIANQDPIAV

[7] = system: Neuregulin-1 EGF-like domain; assay: small molecules binding NRG1 EGF domain – biochemical, small-molecule microarray, 635 nm fluorescence, primary screen (AID 1081); conditions: higher = more signal;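 note: binding of the protein to compounds printed on small-molecule microarray slides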
[8] = FRG1 expression reporter modulators in myotubes – cell-based, C2C12 myotubes, firefly/Renilla luciferase, luminescence, FRG1 inhibition for FSHD, primary screen (AID 1084); conditions: FRG1 promoter luciferase, higher = more signal, called active from +8 up or from −8 down
[9] = small molecules captured by biotinylated probe aFST – biochemical, small-molecule microarray, fluorescence 635/667, stem cell growth factor project, primary screen (AID 1086); conditions: higher = more signal;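 note: score merges 667 nm fluorescence with signal-to-noise of each printed compound spot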
[10] = binders of probe aHhip on microarray, primary screen, stem cell growth factor project, biochemical, small-molecule microarray, fluorescence 635/667 (AID 1087); conditions: higher = more signal;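 note: score merges spot fluorescence at 667nm with spot signal to noise ratio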
[11] = system: PRMT1 (protein arginine N-methyltransferase 1); assay: small molecules binding arginine methyltransferase PRMT1 – biochemical, small-molecule microarray, 635 nm fluorescence, primary screen (AID 1088); conditions: higher = more signal;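 note: binding of Prmt1 protein to compounds spotted on small-molecule microarray slides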
[12] = growth effects on S. cerevisiae YJM789 – YJM789 clinical isolate, OD600, 24 h, basal, primary screen (AID 1089); conditions: higher = more signal, called active from +8 up or from −8 down;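 note: growth of clinical yeast isolate S. cerevisiae YJM 789 seeded 1000 cells per well; test concentration not given here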
[13] = S. pombe growth modifiers, basal conditions – strain 972, OD600, 24 h, no modulator, primary screen (AID 1090);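 note: basal condition with compound alone and no growth modifier present; test concentration not given here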; conditions: S. pombe 972 growth, higher = more signal, called active from +8 up or from −8 down
[14] = budding yeast growth modifiers under rapamycin – strain BY4716, OD600, 96 h, primary screen (AID 1091); note: test concentration not given here; conditions: S. cerevisiae BY4716 + rapamycin, higher = more signal, called active from +8 up or from −8 down
[15] = target: Torsin-1A-interacting protein 2 (Homo sapiens) (UniProt Q8NFQ8); assay: small molecules binding lysate-expressed LULL1 – cell lysate, human LULL1 lysate, 635/667 nm fluorescence, primary screen (AID 1092); conditions: small-molecule microarray, hLULL1 lysate binding, 635 nm fluorescence; higher = more signal;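 note: probe is lysate of COS7 cells overexpressing human LULL1; score merges per-feature 667 nm fluorescence with signal-to-noise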
Torsin-1A-interacting protein 2 (Homo sapiens), sequence (Q8NFQ8 whole entry, looked up): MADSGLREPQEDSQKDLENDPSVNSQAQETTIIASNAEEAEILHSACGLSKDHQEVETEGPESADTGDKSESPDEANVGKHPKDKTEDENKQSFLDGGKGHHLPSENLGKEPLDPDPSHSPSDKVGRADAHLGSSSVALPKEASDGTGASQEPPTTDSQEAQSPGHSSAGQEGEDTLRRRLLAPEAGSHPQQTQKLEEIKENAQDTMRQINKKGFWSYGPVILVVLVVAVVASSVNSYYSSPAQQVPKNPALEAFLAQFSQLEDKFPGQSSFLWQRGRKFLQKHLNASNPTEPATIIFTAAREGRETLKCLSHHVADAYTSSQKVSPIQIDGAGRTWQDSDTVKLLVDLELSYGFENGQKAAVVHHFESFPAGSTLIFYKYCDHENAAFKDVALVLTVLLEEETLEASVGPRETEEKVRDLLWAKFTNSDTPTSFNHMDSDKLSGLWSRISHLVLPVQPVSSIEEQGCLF

[16] = optical density change of DRC41 E. coli – strain DRC41, OD650, 24 h, E. coli filamentation project, primary screen (AID 1093);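 note: MC1000 strain lacking acrAB efflux and sulA so SOS filamentation is blocked; test concentration not given here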; conditions: E. coli DRC41 growth, higher = more signal, called active from +8 up or from −8 down
[17] = probe aLefty2 binding to arrayed compounds – biochemical, biotinylated probe, 635/667 nm fluorescence, primary screen (AID 1094); conditions: small-molecule microarray, higher = more signal;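 note: score merges spot fluorescence near 667 nm with spot signal-to-noise ratio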
[18] = system: Noggin (protein binding on small-molecule microarray); assay: small molecules binding Noggin protein – biochemical, 635/667 nm fluorescence, primary screen (AID 1095); conditions: 635 nm fluorescence, higher = more signal;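 note: score merges 667 nm feature fluorescence with signal to noise over triplicate slides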
[19] = target: Neurogenic locus notch homolog protein 3 (Homo sapiens) (UniProt Q9UM47); assay: small molecules binding NOTCH3 protein – biochemical, 635/667 nm fluorescence, primary screen (AID 1096); conditions: small-molecule microarray, 635 nm fluorescence, higher = more signal
Neurogenic locus notch homolog protein 3 (Homo sapiens), sequence (Q9UM47 whole entry, looked up): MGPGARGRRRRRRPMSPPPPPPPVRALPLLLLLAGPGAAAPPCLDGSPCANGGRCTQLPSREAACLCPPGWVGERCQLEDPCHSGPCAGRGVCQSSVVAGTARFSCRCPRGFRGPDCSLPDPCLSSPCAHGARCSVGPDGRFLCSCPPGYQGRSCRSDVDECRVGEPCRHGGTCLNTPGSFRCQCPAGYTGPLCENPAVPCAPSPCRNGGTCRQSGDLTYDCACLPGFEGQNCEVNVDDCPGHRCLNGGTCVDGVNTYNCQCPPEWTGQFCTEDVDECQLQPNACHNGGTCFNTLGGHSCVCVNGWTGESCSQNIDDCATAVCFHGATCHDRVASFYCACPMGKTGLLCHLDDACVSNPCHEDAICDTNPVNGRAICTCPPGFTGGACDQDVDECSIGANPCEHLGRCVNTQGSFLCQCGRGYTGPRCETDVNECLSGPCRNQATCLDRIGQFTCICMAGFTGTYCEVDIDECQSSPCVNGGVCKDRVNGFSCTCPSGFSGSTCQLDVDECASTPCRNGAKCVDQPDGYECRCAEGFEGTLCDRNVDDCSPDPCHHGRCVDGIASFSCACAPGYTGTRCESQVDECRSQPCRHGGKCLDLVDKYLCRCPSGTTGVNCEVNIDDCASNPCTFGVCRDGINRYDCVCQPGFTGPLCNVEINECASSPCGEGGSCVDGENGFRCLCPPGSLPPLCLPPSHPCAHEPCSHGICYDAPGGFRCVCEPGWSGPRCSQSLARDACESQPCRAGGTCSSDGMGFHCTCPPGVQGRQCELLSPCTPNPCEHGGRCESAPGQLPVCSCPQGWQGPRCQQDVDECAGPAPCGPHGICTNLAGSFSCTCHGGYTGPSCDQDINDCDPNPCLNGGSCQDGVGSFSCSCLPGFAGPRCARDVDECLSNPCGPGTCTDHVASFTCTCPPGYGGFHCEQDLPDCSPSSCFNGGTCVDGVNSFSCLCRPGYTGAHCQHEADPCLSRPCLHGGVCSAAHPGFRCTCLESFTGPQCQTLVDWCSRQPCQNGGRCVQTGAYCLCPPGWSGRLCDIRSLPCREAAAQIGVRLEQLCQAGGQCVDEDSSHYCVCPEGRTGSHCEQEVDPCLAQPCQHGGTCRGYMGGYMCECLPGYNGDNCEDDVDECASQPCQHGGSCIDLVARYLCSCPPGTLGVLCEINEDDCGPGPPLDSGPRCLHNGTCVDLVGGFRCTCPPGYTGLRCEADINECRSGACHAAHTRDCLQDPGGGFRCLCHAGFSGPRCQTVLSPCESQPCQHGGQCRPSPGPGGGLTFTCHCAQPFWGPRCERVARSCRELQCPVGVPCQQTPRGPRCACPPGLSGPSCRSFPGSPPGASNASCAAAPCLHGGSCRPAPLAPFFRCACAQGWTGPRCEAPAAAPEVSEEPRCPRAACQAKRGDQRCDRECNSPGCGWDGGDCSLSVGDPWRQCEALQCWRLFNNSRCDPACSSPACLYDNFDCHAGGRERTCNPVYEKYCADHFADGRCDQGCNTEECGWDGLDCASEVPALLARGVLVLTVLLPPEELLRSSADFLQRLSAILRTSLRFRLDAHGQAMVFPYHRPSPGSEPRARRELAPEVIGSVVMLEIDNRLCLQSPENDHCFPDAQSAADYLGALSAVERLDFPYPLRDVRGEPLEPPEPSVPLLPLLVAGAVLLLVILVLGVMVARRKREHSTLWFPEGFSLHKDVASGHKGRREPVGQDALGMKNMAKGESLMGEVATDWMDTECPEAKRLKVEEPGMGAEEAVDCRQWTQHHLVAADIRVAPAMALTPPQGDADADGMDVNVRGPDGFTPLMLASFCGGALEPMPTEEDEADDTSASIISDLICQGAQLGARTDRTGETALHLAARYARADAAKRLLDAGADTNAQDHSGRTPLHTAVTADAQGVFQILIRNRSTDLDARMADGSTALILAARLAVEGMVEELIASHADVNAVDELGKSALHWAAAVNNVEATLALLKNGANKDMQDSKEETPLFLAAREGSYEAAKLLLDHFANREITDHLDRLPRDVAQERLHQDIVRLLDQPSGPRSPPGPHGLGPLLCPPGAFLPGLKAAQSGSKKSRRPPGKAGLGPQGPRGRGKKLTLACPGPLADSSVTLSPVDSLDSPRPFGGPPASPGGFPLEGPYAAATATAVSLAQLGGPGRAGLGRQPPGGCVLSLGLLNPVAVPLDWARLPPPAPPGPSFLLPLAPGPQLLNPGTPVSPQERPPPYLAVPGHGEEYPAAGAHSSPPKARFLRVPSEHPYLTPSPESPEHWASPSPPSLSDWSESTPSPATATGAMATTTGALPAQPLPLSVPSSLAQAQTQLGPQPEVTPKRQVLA

[20] = probe aEGFR binding to arrayed compounds – biochemical, biotinylated probe, 635/667 nm fluorescence, primary screen (AID 1097); conditions: small-molecule microarray, higher = more signal;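 note: probe is a biotinylated anti-EGFR antibody binding compounds printed on slides; score combines fluorescence near 667 nm and signal to noise of each spot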

SMILES: COC(=O)[C@H](C)NC(=O)CCC1CC(OC(=O)NCCc2ccc(F)cc2)CC2(CCCC(COC(=O)NCc3cccc(C(F)(F)F)c3)O2)O1 (stereo not given in full)
- composite z-score [1]: -0.632
- composite z-score [2]: 0.041
- composite z-score [3]: -0.0265
- composite z-score [4]: 0.624
- composite z-score [5]: 1.36
- composite z-score [6]: 0.0829
- composite z-score [7]: 0.729
- z-score [8]: 0.286 (inactive)
- composite z-score [9]: 0.829
- composite z-score [10]: -0.0645
- composite z-score [11]: 0.292
- z-score [12]: -0.207 (inactive)
- z-score [13]: 1.18 (inactive)
- z-score [14]: 0.52 (inactive)
- composite z-score [15]: 1.79
- z-score [16]: 0.723 (inactive)
- composite z-score [17]: -0.0668
- composite z-score [18]: 1.01
- composite z-score [19]: 0.581
- composite z-score [20]: -0.0647

SMILES: CC(=O)OC[C@H]1O[C@H](CCON=C2[C@H]3CCn4c(=O)n(-c5ccccc5)c(=O)n4[C@H]3[C@H](O)[C@@H]3O[C@H]23)C=C[C@@H]1OC(C)=O
- composite z-score [1]: -0.47
- composite z-score [2]: 0.141
- composite z-score [3]: -0.0218
- composite z-score [4]: 0.448
- composite z-score [5]: 0.57
- composite z-score [6]: -0.147
- composite z-score [7]: 0.18
- z-score [8]: -0.513 (inactive)
- composite z-score [9]: 0.476
- composite z-score [10]: 0.163
- composite z-score [11]: 0.156
- z-score [12]: -0.111 (inactive)
- z-score [13]: 0.127 (inactive)
- z-score [14]: 0.49 (inactive)
- composite z-score [15]: 0.77
- z-score [16]: 0.93 (inactive)
- composite z-score [17]: -0.25
- composite z-score [18]: 1.43
- composite z-score [19]: 0.587
- composite z-score [20]: 0.0488

SMILES: CC(C)=CCCC(C)=CCON=C1C[C@@H](O)[C@@H](O)[C@@H]2[C@@H]3C(=O)N(C(C)(C)C)C(=O)[C@@H]3CC[C@@H]12
- composite z-score [1]: 0.0454
- composite z-score [2]: 0.113
- composite z-score [3]: -0.0473
- composite z-score [4]: 0.257
- composite z-score [5]: 0.0729
- composite z-score [6]: -0.0925
- composite z-score [7]: 0.184
- z-score [8]: -0.519 (inactive)
- composite z-score [9]: 0.13
- composite z-score [10]: -0.191
- composite z-score [11]: -0.305
- z-score [12]: 0.286 (inactive)
- z-score [13]: 0.451 (inactive)
- z-score [14]: 0.361 (inactive)
- composite z-score [15]: 0.197
- z-score [16]: -0.636 (inactive)
- composite z-score [17]: -0.0615
- composite z-score [18]: 0.386
- composite z-score [19]: 0.605
- composite z-score [20]: -0.0594

SMILES: Cc1cc2c(c(=O)o1)[C@@H](O)[C@H]1O[C@H]1C2=O
- composite z-score [1]: -0.494
- composite z-score [2]: 0.23
- composite z-score [3]: -0.0103
- composite z-score [4]: 0.336
- composite z-score [5]: 0.378
- composite z-score [6]: -0.167
- composite z-score [7]: 0.239
- z-score [8]: 0.446 (inactive)
- composite z-score [9]: 0.163
- composite z-score [10]: 0.151
- composite z-score [11]: 0.798
- z-score [12]: 0.112 (inactive)
- z-score [13]: -0.0772 (inactive)
- z-score [14]: 0.233 (inactive)
- composite z-score [15]: 0.0376
- z-score [16]: -1 (inactive)
- composite z-score [17]: -0.358
- composite z-score [18]: 0.887
- composite z-score [19]: 0.482
- composite z-score [20]: -0.12

SMILES: CCCNC(=O)OC[C@H]1O[C@H](CCON=C(C)C)C=C[C@@H]1Oc1ccc(OC)cc1
- composite z-score [1]: 0.0684
- composite z-score [2]: -0.152
- composite z-score [3]: -0.0598
- composite z-score [4]: 0.332
- composite z-score [5]: -0.482
- composite z-score [6]: 0.0871
- composite z-score [7]: -0.327
- z-score [8]: 0.534 (inactive)
- composite z-score [9]: 0.139
- composite z-score [10]: -0.226
- composite z-score [11]: 0.612
- z-score [12]: -0.578 (inactive)
- z-score [13]: -5.54 (inactive)
- z-score [14]: 0.0158 (inactive)
- composite z-score [15]: 0.876
- z-score [16]: 0.964 (inactive)
- composite z-score [17]: 0.0472
- composite z-score [18]: 0.422
- composite z-score [19]: -0.216
- composite z-score [20]: -0.0581

SMILES: CCOC(=O)[C@H](Cc1ccccc1)NC(=O)CCC1CC(OC(=O)NCc2ccc3c(c2)OCO3)CC2(CCCC(COC(=O)NCCc3ccccc3OC)O2)O1 (stereo not given in full)
- composite z-score [1]: -0.259
- composite z-score [2]: 0.058
- composite z-score [3]: -0.147
- composite z-score [4]: 0.471
- composite z-score [5]: 1.26
- composite z-score [6]: 1.04
- composite z-score [7]: 1.1
- z-score [8]: 1.04 (inactive)
- composite z-score [9]: 0.569
- composite z-score [10]: 0.141
- composite z-score [11]: 1.49
- z-score [12]: 0.163 (inactive)
- z-score [13]: 1.07 (inactive)
- z-score [14]: 1.52 (inactive)
- composite z-score [15]: 2.67
- z-score [16]: -0.324 (inactive)
- composite z-score [17]: -0.112
- composite z-score [18]: 0.679
- composite z-score [19]: 1.08
- composite z-score [20]: 0.0287

SMILES: CO[C@H]1COC(=O)CC=C[C@H](C)[C@@H](OC)COC(=O)[C@H](C)COC(=O)CC=C[C@@H]1C
- composite z-score [1]: -0.687
- composite z-score [2]: 1.34
- composite z-score [3]: -0.223
- composite z-score [4]: -0.562
- composite z-score [5]: -0.407
- composite z-score [6]: -0.785
- composite z-score [7]: -0.142
- z-score [8]: -0.387 (inactive)
- composite z-score [9]: -0.176
- composite z-score [10]: 0.0722
- composite z-score [11]: 0.765
- z-score [12]: 0.395 (inactive)
- z-score [13]: -0.425 (inactive)
- z-score [14]: 0.567 (inactive)
- composite z-score [15]: -0.344
- z-score [16]: 0.683 (inactive)
- composite z-score [17]: -0.268
- composite z-score [18]: 1.76
- composite z-score [19]: -0.292
- composite z-score [20]: -0.0439

SMILES: CON=CC[C@@H]1C=C[C@H](OC(C)=O)[C@@H](COC(C)=O)O1
- composite z-score [1]: -0.043
- composite z-score [2]: 0.0682
- composite z-score [3]: -0.0006
- composite z-score [4]: 0.119
- composite z-score [5]: 0.255
- composite z-score [6]: -0.189
- composite z-score [7]: -0.686
- z-score [8]: 0.41 (inactive)
- composite z-score [9]: 0.143
- composite z-score [10]: 0.151
- composite z-score [11]: 0.0622
- z-score [12]: 0.586 (inactive)
- z-score [13]: 0.141 (inactive)
- z-score [14]: 0.35 (inactive)
- composite z-score [15]: 0.172
- z-score [16]: -0.0614 (inactive)
- composite z-score [17]: 0.253
- composite z-score [18]: 0.532
- composite z-score [19]: -0.0592
- composite z-score [20]: -0.184

SMILES: COC(=O)[C@H](C)NC(=O)CCC1CC(OC(=O)NCc2ccc3c(c2)OCO3)CC2(CCCC(COC(=O)NCC(c3ccccc3)c3ccccc3)O2)O1 (stereo not given in full)
- composite z-score [1]: -0.686
- composite z-score [2]: 0.7
- composite z-score [3]: -0.0541
- composite z-score [4]: 1.17
- composite z-score [5]: 0.994
- composite z-score [6]: 0.682
- composite z-score [7]: 1.28
- z-score [8]: 2.96 (inactive)
- composite z-score [9]: 0.132
- composite z-score [10]: 0.0201
- composite z-score [11]: 1.55
- z-score [12]: -0.256 (inactive)
- z-score [13]: -0.58 (inactive)
- z-score [14]: -0.122 (inactive)
- composite z-score [15]: 2.65
- z-score [16]: -0.502 (inactive)
- composite z-score [17]: -0.118
- composite z-score [18]: 1.5
- composite z-score [19]: 1.06
- composite z-score [20]: 0.0004

SMILES: CO[C@H]1COC(=O)CC=C[C@@H](C)[C@H](OC)COC(=O)CCC[C@@H]1C
- composite z-score [1]: -0.344
- composite z-score [2]: 1.58
- composite z-score [3]: -0.187
- composite z-score [4]: 0.238
- composite z-score [5]: -0.438
- composite z-score [6]: -0.35
- composite z-score [7]: -0.137
- z-score [8]: 0.444 (inactive)
- composite z-score [9]: -0.126
- composite z-score [10]: 0.176
- composite z-score [11]: 0.76
- z-score [12]: -1.47 (inactive)
- z-score [13]: -0.441 (inactive)
- z-score [14]: -1.37 (inactive)
- composite z-score [15]: -0.552
- z-score [16]: -0.351 (inactive)
- composite z-score [17]: -0.17
- composite z-score [18]: 0.978
- composite z-score [19]: 0.288
- composite z-score [20]: -0.163
